Among all 310,000 compounds or so, about 2,200 (0.71%) showed an effect of 50% or more. The effect is printed as a negative number. The sample as a whole holds a higher share of strong results than the screen did.
target: human ether-à-go-go-related gene (hERG) potassium channel (human, UniProt Q12809); experiment: primary screen, population patch clamp on CHO cells stably expressing hERG; higher = less effect of the substance
Sequence (Q12809 whole entry, looked up): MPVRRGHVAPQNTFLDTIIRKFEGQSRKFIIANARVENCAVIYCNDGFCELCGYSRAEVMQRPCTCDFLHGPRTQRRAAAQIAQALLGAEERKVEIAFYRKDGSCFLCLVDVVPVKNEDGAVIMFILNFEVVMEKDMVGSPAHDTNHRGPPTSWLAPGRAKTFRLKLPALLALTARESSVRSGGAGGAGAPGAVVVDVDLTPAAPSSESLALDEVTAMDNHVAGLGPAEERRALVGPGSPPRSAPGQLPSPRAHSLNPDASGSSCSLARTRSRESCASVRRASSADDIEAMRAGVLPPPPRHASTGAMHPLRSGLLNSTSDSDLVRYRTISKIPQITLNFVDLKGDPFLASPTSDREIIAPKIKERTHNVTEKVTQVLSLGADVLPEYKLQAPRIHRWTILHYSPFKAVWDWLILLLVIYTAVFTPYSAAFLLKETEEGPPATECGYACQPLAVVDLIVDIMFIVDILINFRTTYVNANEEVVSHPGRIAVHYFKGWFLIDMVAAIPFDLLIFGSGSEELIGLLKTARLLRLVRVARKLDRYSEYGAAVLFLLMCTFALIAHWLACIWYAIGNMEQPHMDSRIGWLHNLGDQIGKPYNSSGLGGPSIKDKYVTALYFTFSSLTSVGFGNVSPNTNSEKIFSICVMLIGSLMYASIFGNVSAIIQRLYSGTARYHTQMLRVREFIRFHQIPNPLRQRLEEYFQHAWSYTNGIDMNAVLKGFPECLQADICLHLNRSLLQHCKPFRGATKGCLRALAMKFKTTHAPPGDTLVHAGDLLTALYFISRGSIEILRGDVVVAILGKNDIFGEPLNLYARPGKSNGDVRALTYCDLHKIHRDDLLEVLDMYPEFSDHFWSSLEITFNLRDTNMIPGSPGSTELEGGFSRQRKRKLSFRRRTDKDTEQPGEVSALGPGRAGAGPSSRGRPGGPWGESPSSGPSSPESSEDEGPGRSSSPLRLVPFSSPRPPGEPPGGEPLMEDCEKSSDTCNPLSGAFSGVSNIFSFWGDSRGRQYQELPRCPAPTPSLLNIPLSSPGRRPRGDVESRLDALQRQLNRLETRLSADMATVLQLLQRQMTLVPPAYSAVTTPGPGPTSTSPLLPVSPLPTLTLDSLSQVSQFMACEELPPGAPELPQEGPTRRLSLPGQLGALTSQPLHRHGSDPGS

SMILES	hERG current change (%, negative = inhibition) at 1uM
COc1ccc(NS(=O)(=O)c2ccc(/C=C/C(=O)O)cc2)cc1S(=O)(=O)N1CCOCC1	10.7%
COCc1cc(Sc2ccc(OC)cc2)nc(-c2ccccc2)n1	16.2%
O=C(Nc1ccccc1C(=O)N1CCCCCC1)c1ccccc1Cl	13.6%
CCN(Cc1ccc(NC(C)=O)cc1)CC1CCCN(CCc2cccc(F)c2)C1 (centres unmarked)	9.42%
Cn1c(CCN2CCN(c3ccccn3)CC2)nc2cc(NC(=O)COc3ccccc3)ccc21	-67%
CCOC(=O)C1(Cc2ccc(Cl)cc2)CCN(Cc2cnc(N)nc2)CC1	-60.6%
COc1ccc(S(=O)(=O)N(C)CC(=O)Nc2ccccc2SC)cc1Cl	11.6%
O=C1NC(Cc2ccccc2)c2nc3ccc(Cl)cc3c(=O)n2-c2ccc(Cl)cc21 (centres unmarked)	10.4%
CC(/C=C/c1ccc(N(C)C)cc1)=N\N=C(/N)SC1CC(=O)N(c2ccc(C(=O)O)cc2)C1=O (centres unmarked)	3.7%
CCCN1CCC(=O)N([C@H](CSc2ccc(OC)cc2)CC(C)C)CC1	-42.3%
O=C(CN1CCN(C/C=C/c2ccccc2)CC1)NCc1ccccc1	-53.6%
CCN(CC)C(=O)C1CCN(Cc2ccc(OCc3ccccc3)cc2)CC1.O=C(O)C(=O)O	-13.3%
Cc1ccc(N2CCN(CCCCN3C(=O)C4CCCN4C3=O)CC2)cc1.Cl (centres unmarked)	-3.91%
O=C(NCCO)/C(=C\c1ccc([N+](=O)[O-])o1)NC(=O)c1ccccc1	4.89%
N#Cc1cn(CCCOc2ccccc2)c2ccccc12	11.3%
COc1cc(C2NC(=O)C(C#N)=C(Nc3cccc(C)c3)S2)ccc1O (centres unmarked)	18.5%
Cc1ccc(C)c(N2CCN(C(=O)c3ccc(Cn4c(=O)[nH]c5ccccc5c4=O)cc3)CC2)c1	11.6%
S=C1N(c2ccccc2)C(c2ccccc2)N2CCCN12 (centres unmarked)	6.76%
OCC1(CCCc2ccccc2)CCN(Cc2cc(F)ccc2F)CC1	-6.63%
COc1cccc2cc(C(=O)C3=C(O)C(=O)N(Cc4ccco4)C3c3cccnc3)oc12 (centres unmarked)	-5.76%
CCOC(=O)C1(CCOc2ccccc2)CCN(Cc2ccc(OCCO)cc2)CC1	-85.1%

SMILES	hERG current change (%, negative = inhibition) at 1uM
COCCn1c(=N)c(C(=O)NCc2ccco2)cc2c(=O)n3ccccc3nc21	-88%
OC(CN1CCN(c2ncc(C(F)(F)F)cc2Cl)CC1)c1ccccc1 (centres unmarked)	1.4%
COc1ccccc1Nc1nc(N)nc(CN2CCN(c3ccccc3F)CC2)n1	-9.68%
CC(O)[C@H]1CNCCN1CCc1cccc2ccccc12 (some centres unmarked)	5.81%
COc1cccc(C2=NOC(C(=O)Nc3ccc4c(c3)OCO4)C2)c1 (centres unmarked)	12.7%
CCOP1(=S)Oc2cc3c(cc2C(C(=O)OC)(C(F)(F)F)O1)OCO3 (centres unmarked)	5.27%
Cl.c1ccc(CNc2nc(NCc3ccccc3)c3ccccc3n2)cc1	16.8%
Cc1nc2ccccc2n1C1CCN(CC(=O)NCc2ccc(F)cc2)CC1	-23.3%
O=C(NCc1cccs1)c1cc(S(=O)(=O)N2CCOCC2)c(Cl)cc1Cl	-78.4%
C=CCNC(=O)NS(=O)(=O)c1ccc(C)cc1	16.6%
Cc1ccc2c(CC(=O)NCC3(N4CCOCC4)CCCCC3)coc2c1C	-5.15%
C/C(=N/OCO/N=C(\C)c1ccc(F)cc1F)c1ccc(F)cc1F	21.9%
Cc1cccc2c1-c1sc(C(=O)NCCCN3CCCC(C)C3)cc1CO2 (centres unmarked)	16.2%
Cc1cccc(C)c1OCC(O)CN1CCN(c2ccccn2)CC1 (centres unmarked)	-1.11%
Cc1ccc2nc(-c3ccccn3)oc2c1	12.6%
C=C(C)CN1C(=O)c2ccccc2C1=O	4.89%
Cc1ccc(OCC(O)CN2CCN(CC(O)COc3ccc(C)cc3Cl)CC2)c(Cl)c1 (centres unmarked)	-5.75%
COc1ccc(C(=O)C[n+]2cn(C(F)F)c3ccccc32)c(F)c1.[Br-]	-0.738%
CCN1CCN(C(=O)/C(=C/c2cccs2)NC(=O)c2ccc(C)c(C)c2)CC1	-83.5%
O=C(O)COCC(=O)N1CCN(C2c3ccccc3-c3ccccc32)CC1	12.4%
COc1ccc(C(=O)CN2CCN(S(=O)(=O)c3cccc([N+](=O)[O-])c3)CC2)cc1OC	3.44%

SMILES	hERG current change (%, negative = inhibition) at 1uM
Cc1ccccc1C(=O)c1cccn1CC(=O)NCCCN1CCCCC1	0.894%
COc1ccc2c(c1)[nH]c1c(=O)n(CCN3CCCC3)cnc12	-17.4%
COc1ccc(C(=O)N2CCN(CCc3ccccc3)CC2)cc1[N+](=O)[O-]	-73.5%
O=C1c2ccccc2C(=O)c2c1cccc2N1CCN(Cc2ccccc2)CC1	-6.21%
Cc1cccc(OCC(=O)N2CCOCC2)c1	17.1%
CCN(CC)c1ccc(C2NC(=O)NC(C)=C2C(=O)Nc2ccccc2)cc1 (centres unmarked)	17.3%
Cc1c(CC(=O)N2C[C@H]3C[C@@H](C2)c2cccc(=O)n2C3)c(=O)oc2cc3occ(C(C)(C)C)c3cc12	-56.8%
Cl.O=C(CCCN1CCC(O)(c2cccc(C(F)(F)F)c2)CC1)c1ccc(F)cc1	-80.9%
COc1ccc(C(=O)CN2C3=NCCCN3c3ccccc32)cc1OC	-6.85%
CNc1nc2cc([N+](=O)[O-])c([N+](=O)[O-])cc2nc1NC	-3.16%
C/C(=N\NC(=O)c1cc(C)[nH]n1)c1ccc(-c2ccccc2)cc1	13.7%
O=C(Nc1ccccc1N1CCN(C(=O)c2ccccc2)CC1)c1ccccc1Cl	-29.8%
Nc1nc(CN2CCC(Cc3ccccc3)CC2)nc(Nc2ccccc2)n1	-87.4%
O=C(CSc1ccccc1)N1CCCC(N2CCN(c3ccc(F)cc3)CC2)C1 (centres unmarked)	-56%
Cc1ccc(CNC(=O)COC(=O)c2ccc(S(=O)(=O)N(C)C)cc2)cc1	17.8%
Cc1ccc(NC(=O)CCN2CCN(C)CC2)cc1.Cl	14.9%
CCCCCNCC(=O)Nc1cc(C(F)(F)F)ccc1OCCOC	-5.74%
O=C(CN1C(=O)c2cccc3cccc(c23)C1=O)NCCCO	9.32%
CC1(C)CC(NC(=O)C2CCN(S(=O)(=O)c3ccc(F)cc3)CC2)CC(C)(C)N1	16.9%
Cc1occc1-c1nnc(SCC(=O)NCc2cccs2)n1-c1ccc(F)cc1	-14%
Cc1cccn2c(=O)c3cc(C(=O)NCCN4CCOCC4)c(=N)n(CCN4CCOCC4)c3nc12	12.2%

SMILES	hERG current change (%, negative = inhibition) at 1uM
Cc1c(Cl)ccc(S(=O)(=O)NCCCn2ccnc2)c1Cl	12.2%
CCC(=O)N(Cc1ccc(C)cc1)Cc1cc2cc3c(cc2[nH]c1=O)OCO3	0.914%
Cc1ccc(N/C(N)=N/c2nc(C)cc(N3CCCCC3)n2)c(C)c1	-79%
CCCCn1c(SCC(=O)NC2CCCC2)nc2ccccc2c1=O	4.94%
COCCOC(=O)C1=C(N)Oc2c(c(=O)oc3ccccc23)[C@@]12C(=O)Nc1ccccc12	12.1%
COc1ccc(C(C(O)C(=O)c2c[nH]c3ccccc23)N2CCN(c3ccccc3)CC2)cc1 (centres unmarked)	4.75%
CCN(CC)S(=O)(=O)c1cc(C(=O)Nc2cccnc2)ccc1Cl	-40.3%
COc1ccccc1CN1CCCC(C(=O)c2ccccc2SC)C1 (centres unmarked)	-27.3%
COc1ccc(OCCCC(=O)Nc2nc(C)c(C(C)=O)s2)cc1	10.2%
Cc1nonc1OCCNc1ccc([N+](=O)[O-])cc1	-17.1%
COc1ccc(C(=O)Nc2ccc(C(=O)N3CCOCC3)cc2)cc1OC	11.3%
COc1ccc(S(=O)(=O)N2N=C(c3ccc(NS(C)(=O)=O)cc3)CC2c2ccco2)cc1 (centres unmarked)	-69.6%
O=C(C1CCC(CNS(=O)(=O)c2cccc3cccnc23)CC1)N1CCc2ccccc21 (centres unmarked)	1.06%
CC(C)Oc1ccc(S(=O)(=O)N2CCOCC2)cc1NC(=O)C1=COCCO1	11%
CC(=O)c1ccc(N2CCN(C(=O)COc3ccccc3F)CC2)c(F)c1	-11.1%
CCN(CC(=O)NCc1ccc(F)cc1)C(=O)CN1CCN(c2cc(Cl)ccc2C)CC1	-68.2%
Cc1cccn2c(=O)c3cc(C(=O)NCCc4ccccc4)c(=N)n(CCCn4ccnc4)c3nc12	-61.3%
O=C(Nc1ccc(Oc2ccc(Cl)cc2)cc1)c1ncn[nH]1	2.59%
COCC1CCN(Cc2cn[nH]c2-c2ccc(OC)c(F)c2)C1 (centres unmarked)	3.17%
CC1CC(C)CN(CCCNC(=O)Cn2cccc2C(=O)c2ccccc2)C1 (centres unmarked)	-25%

— paper PMC4336329 (PLoS ONE, 2015)
